Growth data for 35 compounds are collected here from PubChem BioAssay (NCI).

SMILES strings stand for the structures. Compounds without any hit were thinned out: in the full panel of roughly 83,000, 20% have a hit.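 Assay: single dose, 48 h. Readout: percent growth (0 = no net growth; negative = cell death). Active: <10.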 A number with no mark means an inactive call. Calls of active or inactive are those of the source.

This assay deals with BT-549 breast. The experiment in a line: NCI-60 one-dose screen, 48 h (100 = growth as untreated, 0 = no growth, -100 = all killed). The settings on record: 10 µM unless noted.
Regarding `O=C(Cn1c(-c2ccc([N+](=O)[O-])cc2)nc2ccccc21)NNC(=O)c1cccnc1`, the growth is 97%.
Consider `O=C(Cn1cc(CN2C(=O)c3ccccc3S2(=O)=O)nn1)Nc1nc2ccccc2s1`, for which the growth is 97.9%.
To `CCN1CC(=O)N(/N=C2\C(=O)Nc3ccccc32)C1=S` belongs 88.5%; to `O=C1NCCC12CCN(c1c(Cl)cncc1-c1ccc(O)cc1)CC2`, 114%; to `COP(=O)(OC)C(C)(C)CC(=O)CC(C#N)(C#N)C(C#N)C#N`, 96.2%.
With `COc1ccc(-c2nc3c(c(-c4ccccc4)nn3-c3ccccc3)c(-c3ccc(N4CCN(C)CC4)cc3)c2C#N)cc1` the figure was 90.6%; with `C#Cc1cccc(Nc2ncnc3ccc(-c4cncc(NS(C)(=O)=O)c4)cc23)c1`, 19.2%.
With `Cc1ccc(Sc2nnc(/N=C3\C(=O)Nc4ccccc43)s2)cc1` the figure was 116%.
Consider `CN(C)c1ccc(/C=C/C(=O)c2ccc(-n3cc(CN4CCN(c5cc6c(cc5F)c(=O)c(C(=O)O)cn6C5CC5)CC4)nn3)cc2)cc1`, for which the growth is 32%.
With `CCOC(=O)CSc1ncnc2c1c(-c1ccccc1)c(-c1ccccc1)n2-c1ccc(C)cc1` the figure was 61.8%; with `O=C(CCCCCCN1CC(=O)N2[C@H](c3cc(Br)cs3)c3[nH]c4ccccc4c3C[C@H]2C1=O)NO`, 68.1%.
To `Cn1c(O)c(C=NCCN=Cc2c(O)n(C)c(=O)n(C)c2=O)c(=O)n(C)c1=O` belongs 118%; to `C/C(Nc1ccc(Cl)c(Cl)c1)=C1\CCOC1=O`, 87.2%; to `C=C1C(=O)O[C@H]2[C@H]1CC/C(COC(=O)CCSCCC(=O)OC/C1=C/CC[C@@]3(C)O[C@H]3[C@H]3OC(=O)C(=C)[C@@H]3CC1)=C\CC[C@@]1(C)O[C@@H]21`, -9.47% (active).
As for `Cc1ccc(/C=N/Nc2nc(Nc3ccccc3)nc(-n3nc(C)cc3C)n2)cc1`, the growth was -5.91% (active).
To `O=C(CCc1nnc(Cn2cnc3nc[nH]c3c2=O)o1)c1nc2ncccc2[nH]1` belongs 95.9%; to `O=C1NC(=O)c2c1c1c3ccccc3ccc1c1[nH]c3ccc(Br)cc3c21`, 39.4%.
With `Nc1nc(=S)c2ncn(C3OC(COP(=O)(O)O)C(O)C3O)c2[nH]1` (stereo not given) the figure was 48.8%; with `CC12CCC3c4ccccc4CCC3(CO1)C2` (stereo not given), 121%.
On to `O=Cc1ccc([N+](=O)[O-])s1`, for which the growth was 102%.
In the case of `CC(C)c1ccc(COCc2cc(CN3CCCC3)c(O)c3ncccc23)cc1`, the growth was 13.1%.
To `COCCNC(=O)c1ccc(-c2nc3ccc4[nH]ncc4c3c3c2CCCC3)cc1` belongs 10.3%.
To `C/C(=N/O)c1ccc(F)cc1` belongs 88.2%.
With `COc1ccc2nc(NC(=O)CSc3nnc4n3S(=O)(=O)c3ccccc3N4C)sc2c1` the figure was 113%.
Consider `CN(Cc1ccc(C(F)(F)F)cc1)CC(O)C(=O)Nc1ccc(Cl)cc1` (stereo not given), for which the growth was 56.1%.
To `Cc1ccc2c3c(c(=O)[nH]c2c1)C1(C(C#N)=C(N)O3)c2cc(Br)ccc2-c2ccc(Br)cc21` belongs 61.8%; to `CC1(C)CC[C@]2(c3nnc(-c4ccncc4)o3)CC[C@H]3C(=CC[C@H]4[C@@]3(C)CC[C@H]3C(C)(C)C(=O)CC[C@]43C)[C@@H]2C1`, 88.1%.
Regarding `C=C(C)[C@@H]1CC[C@]2(C(=O)N3CCN(C)CC3)CC[C@]3(C)[C@H](CC[C@@H]4[C@@]5(C)CC(=C/c6ccncc6)/C(=N/O)C(C)(C)[C@@H]5CC[C@]43C)[C@@H]12`, the growth was 82.7%.
To `Oc1ccc(CCn2c(O)c(/C=C3\CN=c4ccccc4=N3)sc2=S)cc1` belongs 43.8%; to `CCNC(=O)c1[nH]cc(-c2ccccc2)c1-c1cc(OC)c2c(c1OC)OCO2`, 98.4%; to `C[C@]12C=CC(=O)C=C1CCC1C2[C@@H](O)C[C@@]2(C)C1CC[C@]2(O)C(=O)COC(=O)CCC(=O)O` (stereo not given in full), 89.7%.
With `C=CCc1c(O)c(C(=O)/C=C/c2ccc(Cl)cc2)c(OC)c2ccoc12` the figure was 47.8%; with `COc1cc(-n2cc(-c3cc(O)c(C/C=C(\C)CCC=C(C)C)c(O)c3)nn2)cc2c1O[C@]1(C)CC[C@@H](O)C(C)(C)[C@H]1C2`, 29%.
With `O=C(CSc1nc2ccc([N+](=O)[O-])cc2[nH]1)Nc1cccc(C(F)(F)F)c1` the figure was 16.5%.
In the case of `COc1ccc(C(=O)Nc2ncc(Cc3ccc(F)cc3)s2)cc1`, the growth was 40.4%.
